# Laboratory results: paper PMC5540273 (PLoS ONE, 2017)
# Assays:
# Conditions in all cases: concentration: 1 μM, replicates: in singlicate; n = 1
# PIK3CD = test system: PIK3CD
# PIK3CG = test system: PIK3CG
# PIK4CB = test system: T1, PIK4CB
# T1 construct: gene PI4KB
# PIKFYVE = test system: PIKFYVE
# PIM1 = test system: PIM1
# PIM2 = test system: PIM2
# PIM3 = test system: PIM3
# PIP5K1A = test system: PIP5K1A
# PIP5K1C = test system: PIP5K1C
# PIP5K2B = test system: PIP5K2B
# 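Note: KINOMEscan kinase panel screen.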
SMILES,%Inh (PIK3CD),%Inh (PIK3CG),%Inh (PIK4CB),%Inh (PIKFYVE),%Inh (PIM1),%Inh (PIM2),%Inh (PIM3),%Inh (PIP5K1A),%Inh (PIP5K1C),%Inh (PIP5K2B)
Nc1nc(-c2ccc3c(N)n[nH]c3c2)cc(N2CCC[C@@H](C(=O)Nc3ccccc3)C2)n1.O=C(O)C(F)(F)F.O=C(O)C(F)(F)F [GSK2288359],31%,13%,6%,4%,20%,0%,5%,0%,30%,8%
CC(C)(C)c1ccc(-n2cnc3c(N)ncnc32)cc1 [SKF-97263],28%,100%,30%,0%,9%,0%,0%,0%,0%,2%
Cc1cccc(-c2nc(Nc3ccc4[nH]nnc4c3)c3ccccc3n2)n1 [GW867587],0%,0%,0%,13%,17%,0%,2%,27%,0%,0%
Clc1cc(Nc2ncnc3cc[nH]c23)ccc1OCc1ccccn1,25%,4%,34%,0%,5%,10%,22%,30%,0%,0%
OCCOCCn1ccc2ncnc(Nc3ccc(Oc4cccc(Cl)c4)c(Cl)c3)c21,0%,0%,0%,25%,2%,0%,5%,0%,34%,0%
